Source: PubChem BioAssay AID504652 (National Center for Advancing Translational Sciences (NCATS), 2011)
The whole screen tested about 360,000 compounds, of which about 11,000 (3.1%) were called active. Cut-off read from the data, not from the text of the source: active = activity change below about -30%; inactive = the rest. The sample as a whole holds a higher share of actives than the screen did.
% is set by controls: 0 for no effect and ±100 for the full control effect.

What follows are compounds tested against D(1A) dopamine receptor (Homo sapiens) (UniProt P21728) (assay: Antagonist of Human D 1 Dopamine Receptor: qHTS). Conditions: HEK293 TREx D1 cells, calcium flux, dopamine EC80; at 10 µM; hits give low values.
D(1A) dopamine receptor (Homo sapiens), sequence (P21728 whole entry, looked up): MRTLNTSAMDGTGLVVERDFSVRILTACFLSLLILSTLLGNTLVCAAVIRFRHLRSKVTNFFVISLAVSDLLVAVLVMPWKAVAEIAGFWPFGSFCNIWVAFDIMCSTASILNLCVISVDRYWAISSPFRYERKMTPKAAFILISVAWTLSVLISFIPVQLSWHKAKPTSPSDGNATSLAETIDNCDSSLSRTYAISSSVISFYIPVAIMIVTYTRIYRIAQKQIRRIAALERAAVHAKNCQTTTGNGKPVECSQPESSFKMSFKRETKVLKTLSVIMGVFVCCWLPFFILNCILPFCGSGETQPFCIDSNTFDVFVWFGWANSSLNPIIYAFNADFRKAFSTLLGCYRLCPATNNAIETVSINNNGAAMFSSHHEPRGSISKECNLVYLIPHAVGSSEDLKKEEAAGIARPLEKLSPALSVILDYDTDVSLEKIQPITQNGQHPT
Summary of the method: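 Compound effects on dopamine-evoked calcium signalling were measured in tetracycline-induced HEK293 Trex D1 cells. Dopamine at EC80 followed a 180 s compound pre-read, and fluorescence was tracked kinetically for 180 s more.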
With `CC(C)c1ccc(NC(=O)c2ccc(Cn3nc(N4CCN(c5ccccc5)CC4)ccc3=O)o2)cc1` the activity change, negative = inhibition was -6.07% (inactive). With `Oc1ccc(Cl)cc1C1C=C(c2ccc3c(c2)OCO3)NC(c2c(F)cccc2Cl)N1` (stereo not drawn) the activity change, negative = inhibition was -6.98% (inactive). `COc1ccc(C(CCN(Cc2ccc(OC)c(OC)c2)C(=O)CCl)c2ccccc2)cc1` (stereo not drawn) was tested, and the activity change, negative = inhibition was 0.248% (inactive). `Cc1c(NC(=O)C(C)(C)C)cccc1-c1nc2ccccc2s1` was tested, and the activity change, negative = inhibition was 0.443% (inactive). In the case of `Cc1nc(N2CCN(c3ccccn3)CC2)c2c(C)c(C(=O)Nc3ccc(F)cc3)sc2n1`, the activity change, negative = inhibition is reported as 1.11% (inactive). With `Cc1cc(C=O)c(C)n1-c1ccc(NC2CCCCC2)c([N+](=O)[O-])c1` the activity change, negative = inhibition was -2.05% (inactive). With `CC(=O)c1sc(NC(=O)C2=NN(c3ccccc3)C(=O)CC2)nc1C` the activity change, negative = inhibition was 2.3% (inactive). For `COc1ccccc1C(=O)Nc1c(C(=O)Nc2ccc(C)cc2)oc2ccccc12`, the activity change, negative = inhibition was 2.57% (inactive). `O=C(CSc1ccccc1)Nc1cccc(S(=O)(=O)N2CCCCC2)c1` was tested, and the activity change, negative = inhibition was -39.5% (active). In the case of `CCCn1c(=N)n(CC(O)COc2ccccc2OC)c2ccccc21` (stereo not drawn), the activity change, negative = inhibition is reported as -15% (inactive). `Cc1ccc(CCNC(=O)c2nnc(Cc3cccc(F)c3)o2)cc1` was tested, and the activity change, negative = inhibition was -1.29% (inactive). For `Cc1ccc(NC(=O)CCNC(=O)c2ccc([N+](=O)[O-])cc2)cc1S(=O)(=O)N1CCOCC1`, the activity change, negative = inhibition was 4.33% (inactive). With `O=C(CCC(=O)N1CC2CCCN2c2ccccc21)NCc1ccccc1Cl` (stereo not drawn) the activity change, negative = inhibition was -15.4% (inactive). With `COc1ccc(C(=O)OCC(=O)Nc2ccc3[nH]c(=O)[nH]c3c2)c(OC)c1OC` the activity change, negative = inhibition was -37.4% (active). With `CN(c1ccccc1)S(=O)(=O)c1cccc(NC(=O)Cc2ccc(Cl)cc2)c1` the activity change, negative = inhibition was -23.4% (inactive). In the case of `COc1cccc(C(c2c(O)cc(C)n(Cc3ccco3)c2=O)N2CCN(c3ccccc3)CC2)c1` (stereo not drawn), the activity change, negative = inhibition is reported as 4.67% (inactive). With `Cc1ccc(C)c(NC(=O)Cn2ccn(-c3ccc(F)cc3)c(=O)c2=O)c1` the activity change, negative = inhibition was -20% (inactive). With `COc1ccccc1N1CCN(C(=O)CCS(=O)(=O)c2ccc3c(c2)NC(=O)C(C)S3)CC1` (stereo not drawn) the activity change, negative = inhibition was 5.52% (inactive). `O=C(Nc1ncccc1O)c1ccc(C(=O)c2ccccc2)cc1` was tested, and the activity change, negative = inhibition was -8.68% (inactive). `CCOC(=O)C1=C(CCc2ccccc2)NC(=O)NC1c1ccc2ccccc2c1` (stereo not drawn) was tested, and the activity change, negative = inhibition was 13.1% (inactive). For `CCc1nn(CC(=O)NCC(C)c2ccccc2)c(=O)c2cc3occc3n12` (stereo not drawn), the activity change, negative = inhibition was -32.7% (active). With `COc1cc2c(=O)c(S(=O)(=O)c3ccc(C(C)C)cc3)cn(Cc3ccccc3C)c2cc1OC` the activity change, negative = inhibition was 22.6% (inactive). `Cc1ccc2c(=O)cc(C(=O)Nc3sc4c(c3C(=O)NCc3cccnc3)CCCC4)oc2c1` was tested, and the activity change, negative = inhibition was -10.7% (inactive). For `Cc1cccc(N2CCN(C(=O)c3cc4c(=O)oc5ccccc5c4s3)CC2C)c1` (stereo not drawn), the activity change, negative = inhibition was -15.4% (inactive). In the case of `CSc1ccc(NC(=O)Cn2nnnc2-c2ccccc2F)cc1`, the activity change, negative = inhibition is reported as -8.36% (inactive). For `CC(NC(=O)c1cc(Sc2ccc(F)cc2F)nc2ccccc12)c1ccccc1` (stereo not drawn), the activity change, negative = inhibition was -44.9% (active). With `O=c1onc(-c2c(F)cccc2F)n1-c1ccccc1Cl` the activity change, negative = inhibition was -36.4% (active). `COc1ccc(C2=NC3(CCCCC3)N(CC(=O)Nc3ccc(C(C)C)cc3)C2=O)cc1` was tested, and the activity change, negative = inhibition was -5.42% (inactive). With `O=C(CC(NCc1cccnc1)C(=O)O)Nc1ccc(O)cc1` (stereo not drawn) the activity change, negative = inhibition was 0.451% (inactive). For `CCOC(=O)c1ccc(NC(=O)Cn2cc(S(=O)(=O)Cc3ccccc3F)c3ccccc32)cc1`, the activity change, negative = inhibition was 16.6% (inactive). For `COc1ccc(OC)c(NC(=O)C2CCCN(S(=O)(=O)c3ccc4c(c3)CCCC(=O)N4)C2)c1` (stereo not drawn), the activity change, negative = inhibition was -38.1% (active). With `COc1ccccc1CN(C)C(=O)c1cc2ccccc2o1` the activity change, negative = inhibition was -35.2% (active). For `O=C(COc1ccccc1)N1CCN=C1SCc1cccc(F)c1`, the activity change, negative = inhibition was -31.4% (active). `CN1CCN(C(=O)c2ccc(NS(=O)(=O)c3ccccc3)cc2)CC1` was tested, and the activity change, negative = inhibition was -3.19% (inactive). In the case of `Cc1oc2c(c1C(=O)Nc1ccc(F)c(F)c1)C1=NCCN1C=N2`, the activity change, negative = inhibition is reported as -2.12% (inactive). `Cc1ccc2nc(COc3cccc(NC(=O)c4ccccc4Cl)c3)cc(=O)n2c1` was tested, and the activity change, negative = inhibition was -6.97% (inactive). For `NS(=O)(=O)c1ccc2nc(NC(=O)CS(=O)(=O)c3ccc(F)cc3)sc2c1`, the activity change, negative = inhibition was 3.05% (inactive). With `CCc1ccccc1NC(=O)c1cnn(-c2ccc(F)cc2)c1C1CCNCC1` the activity change, negative = inhibition was -15.1% (inactive). `CN(C(=O)CSc1nc2ccccc2n1Cc1ccccc1C#N)c1ccccc1` was tested, and the activity change, negative = inhibition was 5.88% (inactive). `COc1ccc(C(=O)OCC(=O)Nc2cccc(C(C)=O)c2)cc1OC` was tested, and the activity change, negative = inhibition was -4.31% (inactive). For `OCCC1CN(Cc2ccc(Oc3ncccn3)cc2)CCN1CCc1ccccc1` (stereo not drawn), the activity change, negative = inhibition was -6.31% (inactive). With `O=C(CN1CCc2ccccc2C1)Nc1cccc(S(=O)(=O)N2CCOCC2)c1` the activity change, negative = inhibition was 27.4% (inactive). With `COC(=O)c1cc(Oc2ccc(S(=O)(=O)N3CCOCC3)cc2[N+](=O)[O-])cc(C(=O)OC)c1` the activity change, negative = inhibition was -38.9% (active). For `O=C(Nc1ccncc1)Nc1ccc(F)cc1`, the activity change, negative = inhibition was 9% (inactive). `O=C(Nc1ccc2c(c1)OCO2)c1cc(-c2cccc(Cl)c2)on1` was tested, and the activity change, negative = inhibition was -3.15% (inactive). With `CCCCS(=O)(=O)c1oc(-c2cccs2)nc1S(=O)(=O)c1ccccc1` the activity change, negative = inhibition was 11.6% (inactive). In the case of `CC(=O)c1cc(C#N)c(N2CC(C)OC(C)C2)nc1C` (stereo not drawn), the activity change, negative = inhibition is reported as -0.422% (inactive). For `O=C(O)c1cc(S(=O)(=O)N(Cc2ccccc2)c2cccc(C(F)(F)F)c2)ccc1Cl`, the activity change, negative = inhibition was 3.45% (inactive). For `Cc1oc2cc(Br)c(O)c(Br)c2c1C(=O)c1ccccc1`, the activity change, negative = inhibition was -4.24% (inactive). `Cc1cccc(NC(=S)NCCc2ccc(Cl)cc2)c1C` was tested, and the activity change, negative = inhibition was -8.27% (inactive). For `CCC(C)c1ccc2oc(-c3ccc(NC(=O)c4cc5ccccc5o4)cc3)nc2c1` (stereo not drawn), the activity change, negative = inhibition was -6.42% (inactive). `CCCOn1c(-n2nc(C)cc2C)nc2ccccc2c1=O` was tested, and the activity change, negative = inhibition was -4.18% (inactive). With `CC(=O)c1sc(N/N=C\c2ccc(C)cc2)nc1C` the activity change, negative = inhibition was -54.7% (active). For `COc1ccc(C(=O)COC(=O)c2ccc3ccccc3n2)cc1`, the activity change, negative = inhibition was -5.41% (inactive). In the case of `CCOc1cccc(OCCCOc2cccc3cccnc23)c1`, the activity change, negative = inhibition is reported as 7.73% (inactive). For `CCOc1ccc(CCNC(=O)CN(c2ccc(C)cc2)S(=O)(=O)N(C)C)cc1OCC`, the activity change, negative = inhibition was 6.83% (inactive). For `CCN(CC)S(=O)(=O)c1ccc(N2CCN(C)CC2)c(NC(=O)Nc2ccccc2F)c1`, the activity change, negative = inhibition was 7.64% (inactive). `O=C(NCCc1ccccc1)c1cnc2sc(N3CCCC3)nn2c1=O` was tested, and the activity change, negative = inhibition was 8.92% (inactive). In the case of `COC(=O)c1sc(-c2ccc(C(C)(C)C)cc2)cc1NC(=O)/C=C/C(=O)O`, the activity change, negative = inhibition is reported as -37% (active). For `COc1cccc(Cn2c(SCc3ccc(C(=O)N4CCC(C)CC4)cc3)nc3ccncc32)c1`, the activity change, negative = inhibition was -10.8% (inactive). In the case of `O=C(Nc1ccc(F)cc1)C(=O)c1cn(CC(=O)N2CCOCC2)c2ccccc12`, the activity change, negative = inhibition is reported as 0.328% (inactive). With `CCc1cccc(C)c1Nc1c(-c2ccc(N(C)C)cc2)nc2ncccn12` the activity change, negative = inhibition was 6.48% (inactive). In the case of `O=C(CSc1nccn1-c1ccc(F)cc1)Nc1cccc2ccccc12`, the activity change, negative = inhibition is reported as 43.1% (inactive). For `CC(=O)c1ccc(N2CCN(C3C(=O)c4ccccc4N3C(C)=O)CC2)cc1` (stereo not drawn), the activity change, negative = inhibition was 3.13% (inactive). In the case of `O=C(Nc1ccc2nc(SCC(=O)N3CCCc4ccccc43)sc2c1)c1ccc(Cl)cc1`, the activity change, negative = inhibition is reported as -13.6% (inactive). With `CC(C)C[C@H](NC(=O)C1CC(=O)N(c2ccc3c(c2)OCCO3)C1)C(=O)NC1CCCC1` (stereo partly drawn) the activity change, negative = inhibition was -44.1% (active). `CCc1nccn1S(=O)(=O)c1cc(Br)ccc1Br` was tested, and the activity change, negative = inhibition was -13.3% (inactive). For `CCc1cc(C(=O)Nc2nnc(C3CC3)s2)sc1C`, the activity change, negative = inhibition was 5.22% (inactive). In the case of `O=C(COC(=O)c1cccc(Cl)c1)Nc1ccc2[nH]c(=O)[nH]c2c1`, the activity change, negative = inhibition is reported as 2.99% (inactive). For `COC(=O)c1sccc1NS(=O)(=O)c1ccc(F)cc1F`, the activity change, negative = inhibition was -12% (inactive). For `Cc1ccc2nc(CNC(=O)c3ccccc3)[nH]c2c1`, the activity change, negative = inhibition was 2.33% (inactive). For `Cc1ccc2cccc(OCCCOc3ccccc3CO)c2n1`, the activity change, negative = inhibition was -71.7% (active). For `Cc1ccc(C)c(S(=O)(=O)n2nc(C)c(S(=O)(=O)N3CCC(C)CC3)c2C)c1`, the activity change, negative = inhibition was 6.24% (inactive). `COc1cccc(C(=O)Nc2ccc(-c3cc(C(F)(F)F)nn3-c3ccccc3)cc2)c1` was tested, and the activity change, negative = inhibition was -9.33% (inactive). In the case of `CN1CCN(C(=O)/C(=C\c2ccc3c(c2)OCO3)NC(=O)c2cccs2)CC1`, the activity change, negative = inhibition is reported as -1.26% (inactive). For `O=C(c1ccco1)N1CCN(C(=O)C2CC(c3ccc(Cl)c(Cl)c3)=NO2)CC1` (stereo not drawn), the activity change, negative = inhibition was -36.7% (active). With `CN(CC(=O)NCC(c1ccccc1)N1CCCC1)S(=O)(=O)c1ccc(Cl)cc1` (stereo not drawn) the activity change, negative = inhibition was 12.1% (inactive). In the case of `CCOC(=O)c1ccc(N2C(=O)c3n[nH]c(-c4ccco4)c3C2c2ccc(O)cc2)cc1` (stereo not drawn), the activity change, negative = inhibition is reported as 13% (inactive). For `CCn1c(CNC(=O)c2ccc(OC)c(OC)c2)nnc1SCC(=O)Nc1ccccc1`, the activity change, negative = inhibition was -0.592% (inactive). With `COc1ccc(NC(=O)CC(NC(C)c2ccccc2)C(=O)O)cc1` (stereo not drawn) the activity change, negative = inhibition was -21.7% (inactive). With `COc1ccccc1NC(=O)CCN1CCN(c2ccc(Cl)cc2)CC1` the activity change, negative = inhibition was -41% (active). `O=C(c1ccc(Cl)c([N+](=O)[O-])c1)N1CCN(c2ccccc2)CC1` was tested, and the activity change, negative = inhibition was -35.8% (active). In the case of `C#CCCCc1nc2ccccc2c(=O)n1N`, the activity change, negative = inhibition is reported as 3.38% (inactive). For `CCCCN(CC)CCCNC(=O)Cn1ncc2c([nH]c3ccc(C)cc32)c1=O`, the activity change, negative = inhibition was 3.23% (inactive). `Cc1nnc(N2CCC(C(=O)Nc3ccc(F)cc3)CC2)c2nn(-c3ccc(Cl)cc3)c(C)c12` was tested, and the activity change, negative = inhibition was -3.69% (inactive). In the case of `O=C(O)CC/C(=C\c1cc2c(cc1Br)OCO2)c1nc2ccccc2s1`, the activity change, negative = inhibition is reported as -6.84% (inactive). In the case of `CCOC(=O)c1cc2c(=O)n3ccccc3nc2n(CC2CCCO2)c1=NC(=O)c1ccc(C(C)(C)C)cc1` (stereo not drawn), the activity change, negative = inhibition is reported as -30.2% (active). In the case of `CCc1ccc(NC(=O)CN2C(=O)CCSc3ccc(S(=O)(=O)N4CCCC4)cc32)cc1`, the activity change, negative = inhibition is reported as 4.1% (inactive).
